# Compound activity from PubChem BioAssay.
# DRD3 antagonist: qHTS of D3 Dopamine Receptor Antagonist: qHTS; D(3) dopamine receptor (Homo sapiens), P35462; D3R cells, DiscoveRx beta-arrestin luminescence, antagonist mode; hits give low values; max response, negative = inhibition, %; 2.5% of 360,000 active; in the data active = max response below about -50%; also: % is scaled to controls: 0 for no effect and ±100 for the full control effect
#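 Cells plated overnight at 1500 cells/well, then exposed to library compounds with dopamine controls for 90 minutes at 37 degrees C. DiscoveRx reagent added for 30–60 minutes at room temperature; luminescence read, quantitative HTS format.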
# D1 potentiator: Potentiators of Human D1 Dopamine Receptor: qHTS; D(1A) dopamine receptor (Homo sapiens), P21728; HEK293 TREx D1 cells, calcium flux, dopamine EC20 potentiation; potentiation, % at 10 µM; 0.036% of 360,000 active; in the data active = potentiation above about 30%; also: 0% is about no effect
# Target sequence (P21728 whole entry, looked up): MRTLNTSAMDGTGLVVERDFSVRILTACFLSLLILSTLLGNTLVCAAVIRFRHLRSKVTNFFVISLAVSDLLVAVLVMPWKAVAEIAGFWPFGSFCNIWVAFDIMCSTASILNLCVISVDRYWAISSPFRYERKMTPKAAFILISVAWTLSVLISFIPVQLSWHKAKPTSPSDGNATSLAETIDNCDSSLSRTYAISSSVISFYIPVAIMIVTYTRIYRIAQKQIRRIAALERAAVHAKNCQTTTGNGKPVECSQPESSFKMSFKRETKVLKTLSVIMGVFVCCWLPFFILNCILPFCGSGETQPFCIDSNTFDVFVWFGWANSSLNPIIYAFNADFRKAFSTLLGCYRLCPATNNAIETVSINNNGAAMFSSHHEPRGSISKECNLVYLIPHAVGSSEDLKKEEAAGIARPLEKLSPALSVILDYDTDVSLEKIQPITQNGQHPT
# D1 antag: Antagonist of Human D 1 Dopamine Receptor: qHTS. AID 504652, 2011. 3.2% of 360,000 active. HEK293 TREx D1 cells, calcium flux, dopamine EC80; hits give low values. D(1A) dopamine receptor (Homo sapiens), P21728. activity change, negative = inhibition, % at 10 µM; in the data active = activity change below about -30%; also: % is scaled to controls: 0 for no effect and ±100 for the full control effect
#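 Tetracycline-induced HEK293 Trex D1 cells, force-coupled to calcium, dye-loaded; compounds added and read 180 s, then EC80 dopamine added and calcium flux tracked kinetically another 180 s.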
# D1 agonist: Allosteric Agonists of the Human D1 Dopamine Receptor: qHTS | D(1A) dopamine receptor (Homo sapiens), P21728 | HEK293 T-REx D1 cells, calcium flux, agonist mode | activation, % at 2 µM | 1% of 360,000 active; in the data active = activation above about 30%; also: 0% is about no effect
#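 Agonism was scored from calcium flux recorded over 180 s (1 read/s) after pintool compound addition, following a 10-cycle baseline. Cells were inducible force-coupled HEK293 TREx D1, plated overnight at 30 C and loaded with no-wash calcium dye.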
# D3 ag: qHTS of D3 Dopamine Receptor Agonist: qHTS | D(3) dopamine receptor (Homo sapiens), P35462 | D3R DiscoveRx beta-arrestin cells, luminescence, 90 min | max activation, % | 0.58% of 410,000 active | AID 652048, 2013; in the data active = max activation above about 30%; also: 0% is about no effect
#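 Cells at 1500/well, incubated overnight, then treated with pinned compounds (dopamine as control) for 90 min at 37 degrees C. DiscoveRx reagent added for 30 - 60 minutes at room temperature; luminescence read.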
# * marks the source's active call; other numbers are inactive results; ? = inconclusive; . = no result shown. Shown are actives, neighbours in structure and some others; about 6.1% of the full set was active somewhere.
SMILES,DRD3 antagonist,D1 potentiator,D1 antag,D1 agonist,D3 ag
CN(C)C(=O)N(CCCN1CCOCC1)Cc1cccc2ccccc12,8.3,-14.3,-48.9*,1.5,-3.3
CSC1=NC2(CC(c3ccccc3)Oc3cc(O)ccc32)CC(C)(C)N1 (stereo unspecified),19.0,8.2,30.3,166.7*,-2.0
Cc1ccc(NC(=O)C[n+]2cc(-c3ccc(C)cc3)n3c2CCC3)cc1,-65.5*,-0.9,-1.1,2.7,-28.8
COc1ccc(-n2nc(C(=O)N3CCC(C)CC3)c3c4ccccc4n(C)c3c2=O)cc1Cl,.,2.5,3.2,0.8,-6.9
O=C(Nc1cc(Cl)ccc1Cl)c1cc(S(=O)(=O)N2CCCc3ccccc32)ccc1F,.,-0.2,-6.5,1.1,-6.5
O=C(CN1CCCCC1)NNC(=O)c1cccc(Br)c1,-80.3*,.,-1.1,5.0,-33.9
O=C1c2ccc3c4c(ccc(c24)C(=O)N1c1cccc(O)c1)C(=O)N(c1cccc(O)c1)C3=O,-82.4*,-3.1,1.0,0.0,-21.7
CCOC(=O)c1ccc(NC(=O)c2nn(C)c3c2COc2ccccc2-3)cc1,.,-1.0,9.8,5.4,0.6
CCC(=O)c1ccc(OCC(O)CNC(C)c2ccccc2)cc1 (stereo unspecified),0.6,4.5,5.2,6.8,-5.9
Cc1ccc(C)c(NC(=O)CCc2c(C)nn(-c3ccc(N4CCCC4)nn3)c2C)c1,.,-5.2,-5.7,0.4,6.9
O=C(Nc1ncc(Cc2ccccc2)s1)C1CCCO1 (stereo unspecified),6.1,-0.7,-11.7,3.0,0.0
CCN1CCc2nc(N)sc2C1,18.9,-1.3,-8.6,-1.1,40.2*
NC(=O)c1c(N)sc2c1CCCC2,-5.7,0.7,-6.5,1.9,11.0
CCCn1cc2c(c1-c1ccc(C)cc1)c(=O)n(C)c(=O)n2C,4.6,-7.8,-7.2,2.7,2.7
COc1ccc(C2=C(N3CCN(c4cccc(C)c4)C(C)C3)c3ccccc3C2=O)cc1 (stereo unspecified),.,-1.4,-2.6,3.7,10.1
CCCCNC(=O)CN1C(=O)CSc2ccc(S(=O)(=O)N3CCC(C)CC3)cc21,.,3.8,27.2,1.2,3.1
COc1ccc(OC)c(NC(=O)c2cnn(-c3ccc(C)cc3)c2C2CCNCC2)c1,.,3.9,12.2,-0.1,-11.9
COc1ccc(CCN(C)C(=O)COc2ccc(C(=O)c3ccccc3)cc2)cc1OC,-7.4,-16.9,-15.6,5.0,-0.5
CCOC(=O)c1c(NC(=O)COc2ccccc2F)sc2c1CCCC2,.,0.9,-5.8,2.0,9.8
CCCCCOc1ccc(C(=O)CCC(=O)N2CCCC2)cc1,2.8,-7.4,-6.6,36.2*,3.0
CC(C)(C)c1ccc2c(c1)N(CC(=O)O)C(=O)CO2,-7.3,-7.7,2.4,2.6,-11.0
O=C(NC1CCCC1)c1ccc(CS(=O)(=O)Cc2ccccc2F)o1,5.7,-1.2,-42.0*,1.8,0.5
N#Cc1cc(Cl)c(N2CCOCC2)cc1C#N,18.4,-2.0,.,3.4,0.0
c1ccc(CCC2Cc3ccccc3N2)cc1 (stereo unspecified),-17.0,-3.2,.,-2.9,0.9
COc1ccc(C(CNC(=O)Cc2c(F)cccc2Cl)N2CCCCC2)cc1 (stereo unspecified),-111.1*,-8.3,5.6,2.9,-14.6
SMILES,DRD3 antagonist,D1 potentiator,D1 antag,D1 agonist,D3 ag
CN(CCC1CCOCC1)C(=O)CC1C(=O)NCCN1Cc1c(F)cccc1Cl (stereo unspecified),-3.8,-2.5,-51.8*,11.1,-0.3
CC(=O)c1ccccc1OCCCCN1CCCCC1,-77.1*,-6.3,12.0,-1.6,-19.3
CCOC(=O)Cc1csc(NC(=O)CN2CCCCC2)n1,-54.8*,-3.2,14.0,5.6,-8.3
O=[N+]([O-])c1ccc(/C=N/Nc2ccc3ccccc3c2)o1,-88.9*,-2.5,11.0,39.9*,-19.4
COc1cc2c(C(=O)N3CCN(c4cccc(C)c4)C(C)C3)cn(CC(C)C)c(=O)c2cc1OC (stereo unspecified),.,2.4,10.6,1.4,-2.7
COc1ccc2cc3cc(C(=O)NCCN4CCc5ccccc5C4)sc3nc2c1,-93.3*,10.3,11.6,2.9,-27.8
O=S(=O)(Nc1cccc2ncccc12)c1cccs1,-68.6*,1.9,-0.5,-0.7,-19.2
O=C(N/N=C/c1ccccn1)c1cc(C2CC2)[nH]n1,8.5,-0.4,-17.9,2.3,-5.8
Cc1ccc(NC(=S)C2=C(O)c3ccccc3N(C)S2(=O)=O)cc1,-72.7*,1.5,-2.6,-0.1,-3.0
Cc1cccc(C(=O)NC2CC3CCC(C2)N3C)c1 (stereo unspecified),4.7,-4.5,-24.7,3.4,-1.4
Cc1ccccc1C(=O)c1cccn1CC(=O)NCCCN1CC(C)CC(C)C1 (stereo unspecified),1.7,-4.1,14.9,4.8,-14.4
CCN(CC)c1ccc2nc3ccccc3[n+](CC)c2c1,-64.8*,-1.4,8.6,5.1,-24.1
O=C1NC(c2ccccc2)C(C(=O)c2cccs2)=C1O (stereo unspecified),-58.4*,0.0,-3.7,0.4,-10.5
CCOC(=O)c1c(C)[nH]c(C2=NNC(=Nc3ccc(OCC)cc3)SC2)c1C,-15.7,-15.7,-71.7*,-2.4,-13.8
O=S(=O)(c1ccc2c(c1)OCCO2)N1CCN(S(=O)(=O)c2ccc(F)c(F)c2F)CC1,.,1.6,8.8,1.3,.
Cc1ccc(CCC2C3=C(CCCC3=O)OC3=C2C(=O)CCC3)cc1,?,-2.2,20.4,-0.3,30.4*
NC(=O)COc1ccc(=O)n(-c2ccccc2)n1,24.3,.,-42.2*,3.0,4.9
Cc1ccc(Nc2ccc(NCc3ccccc3)nn2)cc1C,-28.3,-9.0,-43.6*,7.5,-9.3
CC(=O)c1cccc(NC(=O)CCc2nc3cccnc3n2Cc2cccs2)c1,.,-2.5,-13.2,-1.5,9.3
CCN(CC)C(=O)CS(=O)(=O)CC(=O)Nc1cc(OCCOC)c(Cl)cc1Cl,3.0,1.1,-54.8*,1.2,6.9
CCOC(=O)/C=C1\NC(C)(C)Cc2cc(OC)c(O)cc21,14.0,-2.3,-8.8,2.9,5.1
CCOc1ccc(-n2c(/C=C/c3cccc(F)c3)nc3cc(OC)c(OC)cc3c2=O)cc1,.,-1.8,5.7,-0.7,13.8
O=C(COc1ccc(F)cc1)Nc1ccc(-n2cnnn2)cc1,7.9,-11.6,-35.7*,4.3,-0.4
C=C(NC(=O)C(=C)NC(=O)c1csc(C2=N[C@@H]3c4csc(n4)[C@H]4NC(=O)c5csc(n5)[C@H]([C@](C)(O)[C@@H](C)O)NC(=O)[C@H]5CSC(=N5)C(=CC)NC(=O)C([C@@H](C)O)NC(=O)c5csc(n5)[C@]3(CC2)NC(=O)[C@H](C)NC(=O)C(=C)NC(=O)[C@H](C)NC(=O)C([C@@H](C)CC)NC2C=Cc3c([C@H](C)O)cc(nc3C2O)C(=O)O[C@@H]4C)n1)C(N)=O (stereo partly specified),.,.,.,.,-1.4
